# ± gives the standard deviation.
# Test system: MILI (PIWIL2) piRISC loaded with piRNA #1 (26 nt)
# Assay: pre-steady-state target cleavage rate (min^-1); guide: piRNA #1 5'p-UGAGGUAGUAGGUUGUAUAGUAUCCA; MIWI and MILI are mouse PIWI proteins and EfPiwi is from a freshwater sponge; tags in brackets are library labels; higher = faster piRNA-guided slicing of the target
# Settings: auxiliary factor: 500 nM mouse GTSF1
# In short: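 A burst-and-steady-state fit was used to obtain the pre-steady-state cleavage rate. The input data were sequencing reads of uncleaved targets, normalised to depth and to weakly complementary targets, from a […] transcribed, DNA-blocked target RNA library mixed with 1 nM active affinity-purified piRISC holding one synthetic guide, with or without 500 nM GTSF1 partner protein, in HEPES–potassium acetate buffer at 33 °C for 0–8 or 0–960 min. Three trials were pooled and k3 was capped at 0.0001 min^-1.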
# 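Further: 1 nM active piRISC with 0.1 nM target library at 33 °C single turnover.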
row,Sequence,pre-steady-state target cleavage rate
1,GGAGACGAUACUAAUGAACCUACUACCUCA,0.0821 ± 0.011
2,GGAGACCUAUGAAUACAAGCUACUACGUCA,0.0102 ± 0.003
3,GGAGACCUAUGUAUACAACCGUACUACCUCA,0.00758 ± 0.0041
4,GGAGACCUUACUAUACAACCUUCAACCUCA,0.00437 ± 0.003
5,GGAGACCUAUGUAUACAACGUACUUCCUCA,0.0105 ± 0.0026
6,GGAGACCUUACUUAACAACCUACUACCUCA,0.101 ± 0.016
7,GGAGACCUAUGUAUAGAAGCUACUACCUCA,0.0984 ± 0.013
8,GGAGACCUAACUAUUCAACCUAGUACCUCA,0.0158 ± 0.0076
9,GGAGACCAUACUAUAGAACCUACUUCCUCA,0.0428 ± 0.013
10,GGAGACCUAACUAUACAACCUACUACCUUA,0.12 ± 0.028
11,GGAGACCUAUCUAUACAACCGACUACCUCA,0.0049 ± 0.003
12,GGAGACCUAUCUAUAGAACCUACUUCCUCA,0.00536 ± 0.0024
13,GGAGACCUAUGUAUACAACCUACUACGAGA,0.013 ± 0.0047
14,GGAGACCUAUCUAAACAACCUACUAGCUCA,0.0571 ± 0.011
15,GGAGACCUAUGUAUACAACCUGCUACCUCA,0.0059 ± 0.0023
16,GGAGUAGGAUACUAUACAACCUACUACCUCA,0.145 ± 0.016
17,GGAGACCUAUGAUUACAACCUACUGCCUCA,0.00572 ± 0.0028
18,GGAGACCUAUGUUAACAACCUACUACCUCA,0.0234 ± 0.0048
19,GGAGACCUAUGUAUACAUCGUACUACCUCA,0.00791 ± 0.003
20,GGAGACCUAUGAAUACAACCGUACUACCUCA,0.00389 ± 0.003
21,GGAGACCUAUGAUUACAACCUACUACUUCA,0.00418 ± 0.0024
22,GGAGACCUAUCUAUAGUACCUACUACCUCA,0.092 ± 0.014
23,GGAGACCUAUGAUUACAACCUACAACCUCA,0.00538 ± 0.0023
24,GGAGACCUAUGAUAUGUUCCUACACCUCA,< 0.0001

# Source: the supplement of paper PMC10338343
